We go through 38 molecules from PubChem BioAssay (NCI).

The panel holds about 79,000 compounds, 15% with a hit somewhere; the sample as a whole holds those more often. Active and inactive are the calls of the source. Cut-off read from the data, not from the text of the source: active = growth inhibition above about 70%; inactive = the rest.

A short description of the first assay: NCI Yeast Anticancer Drug Screen. Data for the bub3 strain (AID 167). The settings on record: S. cerevisiae bub3 mutant strain, at 11.0 µM, hits give high values. The essentials:
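Part of a panel of yeast mutants defective in DNA damage repair or cell cycle regulation. Each strain is grown with compound, and inhibition is calculated relative to solvent-treated cultures.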
Take `O=[N+]([O-])c1cc[n+]([O-])cc1`: the growth inhibition was 2% (inactive).
Same read-out and setting: next, `CC1(C)CC(=O)C(/C=N/c2nc(-c3ccccc3)cs2)=C(O)C1`: -1% (inactive); `Nc1nc(N)c2nc(CNc3ccc(C(=O)NC(CCC(=O)O)C(=O)O)cc3F)cnc2n1` (stereo unspecified): 6% (inactive); `COC(=O)CC1(O)C(/C=C/c2ccccc2)C(C(=O)OC)C(=O)C(C(=O)OC)C1C(=O)OC` (stereo unspecified): -2% (inactive).
Still for that read-out and setting: in the case of `CC(C)(C)c1ccc(NS(=O)(=O)c2ccc(N)cc2)cc1` it was 9% (inactive); in that of `CCN(CC)CCNc1ccc([N+](=O)[O-])c2nc3ccccc3c(N)c12`, -21% (inactive).
On the same count and under the same terms, in the case of `CCCCN(CCCC)C(=O)/C=C/c1ccccc1` it was 21% (inactive).
Regarding `O=c1[nH]c(-c2ccccc2)nc2c1sc1nc3ccccc3n12`, the growth inhibition was -43% (inactive).
`O=[N+]([O-])c1ccc2c(c1)/C(=N/N=C1c3ccccc3Cc3ccccc31)c1cc([N+](=O)[O-])cc([N+](=O)[O-])c1-2`: the growth inhibition was 99% (active).
The same measure, in the same setting: in the case of `CC(C)C(C)/C=C\C(C)C1CCC2C3=CC=C4CC(O)CCC4(C)C3CCC21C` (stereo unspecified) it was -2% (inactive).
On to `O=C1Nc2ccc(Br)cc2C1=Nc1ccc2c(c1)OCO2`, for which the growth inhibition was -17% (inactive).
Still for that read-out and setting: in the case of `CCCCOCn1c(=O)[nH]c(=O)c2cc(Br)ccc21` it was -35% (inactive); in that of `Cc1ccc(S/C(=C\C(=O)O)c2ccccc2)cc1`, -4% (inactive).
The same measure, in the same setting: next, `O=[N+]([O-])/C=C/c1cc(Cl)c(/C=C/[N+](=O)[O-])cc1Cl`: 84% (active); `Cc1cc(S(=O)(=O)Nc2nnc3cnc4ccccc4n23)c(S)cc1Cl`: 2% (inactive).
On the same count and under the same terms, in the case of `O=C(/C=C/c1cc(Cl)cc(Cl)c1O)c1cccc(O)c1` it was 39% (inactive).
For the molecule `NC1CCCCC1N.Nc1c(N=Nc2ccc(-c3ccc(N=Nc4cc(S(=O)(=O)[O-])c5ccccc5c4N)cc3)cc2)cc(S(=O)(=O)[O-])c2ccccc12.[OH3+].[OH3+].[Pt+4]`, the growth inhibition was 54% (inactive).
`COC(=O)CCC(NC(=S)N/N=C(\C)c1ccccn1)C(=O)OC` (stereo unspecified): the growth inhibition is 32% (inactive).
In the case of `NC(=O)C(=O)NNc1ccccc1`, the growth inhibition was 64% (inactive).
The same measure, in the same setting: in the case of `COc1cc(C2SCC(=O)N2c2ccc(-c3ccc(-n4c(-c5ccccc5)nc5ccccc5c4=O)cc3)cc2)ccc1O` (stereo unspecified) it was 19% (inactive); in that of `COc1ccc(/C=C/c2sc3ccccc3[n+]2CCCCI)cc1OC`, -2% (inactive).
Still for that read-out and setting: next, `Cc1c(C(C)C)cc(OCCO)cc1C(C)C`: -4% (inactive).
With `Cc1cc(NCCCCCCCCNc2cc(C)nc3cc(N)ccc23)c2ccc(N)cc2n1`, the growth inhibition is 90% (active).
On the same count and under the same terms, next, `C=C(Cl)COC(=O)Nc1cccc(Cl)c1`: -8% (inactive).
With `CC(=O)OC1CC2C(C)(C)C(=O)C=C[C@]2(C)C2CCC3(C)C(=CCC3[C@H](CO)C[C@H](O)C(=O)C(C)(C)O)[C@]12C` (stereo partly specified), the growth inhibition was -41% (inactive).
As to `COc1ccc(/C=C/C(=O)c2ccccc2)cc1OC`, the growth inhibition is -36% (inactive).
On to `COc1c(O)c(C=O)c(Br)c(C=O)c1O`, for which the growth inhibition was 3% (inactive).
Still for that read-out and setting: next, `O=[N+]([O-])c1cc(Cl)cnc1Br`: -6% (inactive).
For the molecule `Cc1ccc2c(c1)C1(SC(C)C(=O)N1c1ccc(Cl)cc1)C(=O)N2` (stereo unspecified), the growth inhibition is 30% (inactive).
For the molecule `COc1cc(CSc2ccc(O)cc2)cc(O)c1O`, the growth inhibition is 11% (inactive).
On the same count and under the same terms, in the case of `Cc1ccc2c3ccc4c(c3n(C)c2c1)C(=O)C=CC4=O` it was -11% (inactive).
With `O=C(Nc1ccc(Cl)cc1)Nc1nnc2nc(C(C(=O)c3cccc([N+](=O)[O-])c3Cl)c3nc4nnc(NC(=O)Nc5ccc(Cl)cc5)n4[nH]c3=O)c(=O)[nH]n12`, the growth inhibition was -7% (inactive).
`O=C(O)C1CC(c2ccccc2)=NN1c1ccccc1` (stereo unspecified): the growth inhibition was -20% (inactive).
For the molecule `CCCCc1ccc(-n2c(C)c(COC(=O)NC)c(COC(=O)NC)c2C)cc1`, the growth inhibition is 56% (inactive).
On to `CCC(=O)c1cc(C(=O)C(=S)SC)cc(C(=O)C(=S)SC)c1`, for which the growth inhibition was 98% (active).
In the case of `CCn1c(O)c(C=Nc2ccccc2)s/c1=N/Nc1nc(-c2ccccc2)cs1`, the growth inhibition was -4% (inactive).
In the case of `Cc1ccccc1N=C(NO)c1ccccc1`, the growth inhibition was -5% (inactive).
The same measure, in the same setting: in the case of `Cc1nc2ccccc2nc1NNc1ccccc1` it was 28% (inactive).

Staying with this assay, now noted: S. cerevisiae bub3 mutant strain, at 33.0 µM, hits give high values.
`O=[N+]([O-])c1cc[n+]([O-])cc1`: the growth inhibition was 22% (inactive).
In the case of `CC1(C)CC(=O)C(/C=N/c2nc(-c3ccccc3)cs2)=C(O)C1`, the growth inhibition was 23% (inactive).
The same measure, in the same setting: next, `Nc1nc(N)c2nc(CNc3ccc(C(=O)NC(CCC(=O)O)C(=O)O)cc3F)cnc2n1` (stereo unspecified): 35% (inactive).
On the same count and under the same terms, in the case of `COC(=O)CC1(O)C(/C=C/c2ccccc2)C(C(=O)OC)C(=O)C(C(=O)OC)C1C(=O)OC` (stereo unspecified) it was -4% (inactive).
On the same count and under the same terms, next, `CC(C)(C)c1ccc(NS(=O)(=O)c2ccc(N)cc2)cc1`: 18% (inactive); `CCN(CC)CCNc1ccc([N+](=O)[O-])c2nc3ccccc3c(N)c12`: -12% (inactive); `CCCCN(CCCC)C(=O)/C=C/c1ccccc1`: 33% (inactive).
Turning to `O=c1[nH]c(-c2ccccc2)nc2c1sc1nc3ccccc3n12`, the growth inhibition is -43% (inactive).
Still for that read-out and setting: next, `O=[N+]([O-])c1ccc2c(c1)/C(=N/N=C1c3ccccc3Cc3ccccc31)c1cc([N+](=O)[O-])cc([N+](=O)[O-])c1-2`: 98% (active); `CC(C)C(C)/C=C\C(C)C1CCC2C3=CC=C4CC(O)CCC4(C)C3CCC21C` (stereo unspecified): -10% (inactive); `O=C1Nc2ccc(Br)cc2C1=Nc1ccc2c(c1)OCO2`: 2% (inactive).
The same measure, in the same setting: next, `CCCCOCn1c(=O)[nH]c(=O)c2cc(Br)ccc21`: -39% (inactive).
Same read-out and setting: in the case of `Cc1ccc(S/C(=C\C(=O)O)c2ccccc2)cc1` it was 6% (inactive); in that of `O=[N+]([O-])/C=C/c1cc(Cl)c(/C=C/[N+](=O)[O-])cc1Cl`, 92% (active).
In the case of `Cc1cc(S(=O)(=O)Nc2nnc3cnc4ccccc4n23)c(S)cc1Cl`, the growth inhibition was 10% (inactive).
On the same count and under the same terms, next, `O=C(/C=C/c1cc(Cl)cc(Cl)c1O)c1cccc(O)c1`: 97% (active); `NC1CCCCC1N.Nc1c(N=Nc2ccc(-c3ccc(N=Nc4cc(S(=O)(=O)[O-])c5ccccc5c4N)cc3)cc2)cc(S(=O)(=O)[O-])c2ccccc12.[OH3+].[OH3+].[Pt+4]`: 90% (active); `COC(=O)CCC(NC(=S)N/N=C(\C)c1ccccn1)C(=O)OC` (stereo unspecified): 77% (active).
The same measure, in the same setting: in the case of `NC(=O)C(=O)NNc1ccccc1` it was 95% (active).
As to `COc1cc(C2SCC(=O)N2c2ccc(-c3ccc(-n4c(-c5ccccc5)nc5ccccc5c4=O)cc3)cc2)ccc1O` (stereo unspecified), the growth inhibition is 23% (inactive).
Consider `COc1ccc(/C=C/c2sc3ccccc3[n+]2CCCCI)cc1OC`, for which the growth inhibition was 1% (inactive).
The same measure, in the same setting: next, `Cc1c(C(C)C)cc(OCCO)cc1C(C)C`: -5% (inactive).
For `Cc1cc(NCCCCCCCCNc2cc(C)nc3cc(N)ccc23)c2ccc(N)cc2n1`, the growth inhibition was 97% (active).
Still for that read-out and setting: in the case of `C=C(Cl)COC(=O)Nc1cccc(Cl)c1` it was 9% (inactive); in that of `CC(=O)OC1CC2C(C)(C)C(=O)C=C[C@]2(C)C2CCC3(C)C(=CCC3[C@H](CO)C[C@H](O)C(=O)C(C)(C)O)[C@]12C` (stereo partly specified), -29% (inactive).
For the molecule `COc1ccc(/C=C/C(=O)c2ccccc2)cc1OC`, the growth inhibition is 62% (inactive).
Consider `COc1c(O)c(C=O)c(Br)c(C=O)c1O`, for which the growth inhibition is 54% (inactive).
With `O=[N+]([O-])c1cc(Cl)cnc1Br`, the growth inhibition was -2% (inactive).
For the molecule `Cc1ccc2c(c1)C1(SC(C)C(=O)N1c1ccc(Cl)cc1)C(=O)N2` (stereo unspecified), the growth inhibition is 90% (active).
Still for that read-out and setting: next, `COc1cc(CSc2ccc(O)cc2)cc(O)c1O`: 9% (inactive).
Same read-out and setting: next, `Cc1ccc2c3ccc4c(c3n(C)c2c1)C(=O)C=CC4=O`: 16% (inactive); `O=C(Nc1ccc(Cl)cc1)Nc1nnc2nc(C(C(=O)c3cccc([N+](=O)[O-])c3Cl)c3nc4nnc(NC(=O)Nc5ccc(Cl)cc5)n4[nH]c3=O)c(=O)[nH]n12`: -8% (inactive).
The same measure, in the same setting: in the case of `O=C(O)C1CC(c2ccccc2)=NN1c1ccccc1` (stereo unspecified) it was -10% (inactive).
For the molecule `CCCCc1ccc(-n2c(C)c(COC(=O)NC)c(COC(=O)NC)c2C)cc1`, the growth inhibition is 99% (active).
The same measure, in the same setting: in the case of `CCC(=O)c1cc(C(=O)C(=S)SC)cc(C(=O)C(=S)SC)c1` it was 98% (active).
Same read-out and setting: next, `CCn1c(O)c(C=Nc2ccccc2)s/c1=N/Nc1nc(-c2ccccc2)cs1`: 12% (inactive); `Cc1ccccc1N=C(NO)c1ccccc1`: 5% (inactive); `Cc1nc2ccccc2nc1NNc1ccccc1`: 51% (inactive).
